# Screens (PubChem BioAssay)
# TbPYK inhibitor: blocks Trypanosoma brucei pyruvate kinase; Q57TT1; TbPYK enzyme, Kinase-Glo Plus ATP luminescence, 45 min; Potency, µM (titrated, usually from 76.8 µM), for the others: at the top dose activity, negative = inhibition, usual class: inhibitors; 0.12% of 410,000 active; also: potency is read from the fitted curve at half-maximal effect; % is scaled to controls: 0 for no effect and ±100 for the full control effect; nearly all actives have a fitted effect of over 50% in size
#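 In this concentration-response screen, enzyme-free wells defined baseline while DMSO plates tracked drift. Each reaction combined TbPYK, substrate, compound and 130 uM ADP for 45 min at room temperature. Kinase-Glo Plus luminescence gave the signal.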
# LmPK inhibitor: LmPK (Leishmania mexicana) enzyme inhibition; 0.37% of 290,000 active; Potency, µM (series often up to 57.5 µM), for inactives: at the highest dose activity change, negative = inhibition, most hits filed as inhibitors; purified LmPK, Kinase-Glo ATP luminescence, 1 h; Q27686; also: potency is read from the fitted curve at half-maximal effect; % is scaled to controls: 0 for no effect and ±100 for the full control effect
#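 Kinase-Glo luminescence read after 1 h RT reaction of 0.1 nM LmPK with 0.5 mM PEP and 0.1 mM ADP. Activity scaled between uninhibited and enzyme-free controls.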
# Shiga toxin inh: Shiga toxin inhibition; Vero cells, Shiga toxin protein synthesis inhibition reporter; inhibition, % at 38.7 µM; 9.2% of 290,000 active; in the data active = inhibition mostly above about 28%, no sharp cut-off; inactive = mostly below about 43%; also: 0% is about no effect
# Cycloheximide cs: counter-screen for Shiga toxin inhibitors: cycloheximide protein synthesis inhibition | cell reporter, cycloheximide protein synthesis inhibition counterscreen | max response, % | 12% of 300,000 active; in the data active = max response mostly above about 13%, no sharp cut-off; inactive = mostly below about 14%; also: read at 38.3 µM for the half of the compounds with a filed dose; 0% is about no effect
# Giardia FBPA inh: blocks Giardia fructose-bisphosphate aldolase activity; 0.71% of 290,000 active; A8B2U2; Potency, µM (series often up to 59.6 µM), for the others: at the highest dose activity, negative = inhibition, actives largely listed as inhibitors; purified Giardia FBPA; also: potency is read from the fitted curve at half-maximal effect; % is scaled to controls: 0 for no effect and ±100 for the full control effect; nearly all actives have a fitted effect of over 55% in size
# Target sequence (A8B2U2 whole entry, looked up): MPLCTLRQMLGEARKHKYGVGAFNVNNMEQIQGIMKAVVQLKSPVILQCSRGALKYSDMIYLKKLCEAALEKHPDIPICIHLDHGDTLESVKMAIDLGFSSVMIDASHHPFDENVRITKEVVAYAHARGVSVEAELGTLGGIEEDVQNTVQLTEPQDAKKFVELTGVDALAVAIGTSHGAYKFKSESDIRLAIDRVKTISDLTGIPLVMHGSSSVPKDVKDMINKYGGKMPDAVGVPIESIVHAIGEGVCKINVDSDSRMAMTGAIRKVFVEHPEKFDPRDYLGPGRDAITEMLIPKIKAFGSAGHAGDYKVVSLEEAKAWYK
#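 40 nM FBPA preincubated 10 min at RT with compound (up to 57.5 uM final), then substrate plus GAPDH/TPI/NAD/arsenate coupling and diaphorase/resazurin added. Fluorescence read after 20 min at RT, 525/598 nm.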
# RE007 growth inh: less growth of the S. pombe RE007 Vpr strain; S. pombe RE007 Vpr strain, BacTiter-Glo ATP luminescence, 24 h; Potency, µM (series often up to 92.2 µM), for the others: at the top dose activity change, negative = less growth, usual class: inhibitors; 0.21% of 360,000 active; AID 651644; active = well fitted falling curve with a large enough effect; inconclusive = small, poorly fitted or top-dose-only effect; inactive = no such curve, though single readings can be large or run the other way; also: potency is read from the fitted curve at half-maximal effect; % is scaled to controls: 0 for no effect and ±100 for the full control effect; nearly all actives have a fitted effect of over 50% in size
#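 Fission yeast strain RE007, carrying one chromosomally integrated HIV-1 vpr copy, was seeded at OD 0.01 in PMG+AL medium with 23 nL pinned compound. After 24 h at 30 °C and 99% humidity, viability was read by BacTiter-Glo luminescence.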
# * = called active by the depositor; ? = inconclusive; / = not tested or not shown; [ ] = another dose, or the depositor's remark. This excerpt belongs to a sample that is enriched for hits. Unless noted, calls follow the shape of the dose curve; as a rule, active = well fitted curve in the direction sought with a large enough effect; inconclusive = small, poorly fitted or top-dose-only effect, or another doubt; inactive = no such curve, though single readings can be large; an effect the other way counts as inactive or inconclusive.
SMILES,TbPYK inhibitor,LmPK inhibitor,Shiga toxin inh,Cycloheximide cs,Giardia FBPA inh,RE007 growth inh
O=C1/C(=C\c2ccco2)NC(=S)N1c1ccccc1,-27.3%,3.6%,35.2,17.8*,2.7%,-4.0%
COc1cc2c(cc1NC(=O)c1cccnc1)CCCC2,0.9%,-2.0%,22.9,19.9*,-26.0%,-1.9%
O=C(CC(=O)Nc1ccc(Br)cc1)Nc1ccc(Br)cc1,-1.4%,0.0%,7.1,-1.6,12.7%,-9.2%
CC(C)CC(C(=O)NC1CCCC1)N(Cc1cccs1)C(=O)c1snc(C(N)=O)c1N (stereo not drawn),-6.9%,0.9%,8.1,-3.7,6.7%,3.0%
COC(=O)c1cn[nH]c1NC(=S)Nc1ccc(C)cc1Cl,-1.2%,-0.1%,74.5*,27.2*,9.5%,-1.7%
Cc1ccc(NC(=O)CC(C)S(=O)(=O)c2ccc3c(c2)NC(=O)CO3)c(C)c1 (stereo not drawn),0.9%,/,/,/,/,/
O=C(O)c1ccc(Cl)c(S(=O)(=O)Nc2ccc(OCc3ccccc3)cc2)c1,-3.3%,4.7%,61.9*,23.4*,-1.0%,-7.5%
O=C(CCS(=O)(=O)c1ccccc1)NCCS(=O)(=O)c1ccccc1,1.9%,-0.8%,-6.3,4.5,-2.3%,-6.0%
O=C(COc1ccc2c3c(c(=O)oc2c1)CCC3)N1CCCC1,-0.7%,-0.7%,-2.8,-2.4,-0.9%,0.0%
COc1ccc(/C=C/c2nnc(NC(C)=O)s2)cc1,-10.5%,-17.5%,72.3*,35.2*,0.9%,-10.3%
COc1ccc(C2C(C(=O)c3ccco3)=C(O)C(=O)N2c2nnc(C)s2)cc1 (stereo not drawn),-14.9%,8.8%,76.0*,54.9*,?,2.2%
Cc1ccc(N=Nc2cc(C)ccc2N)cc1,-21.8%,14.1µM*,49.8*,37.5*,-1.4%,-25.6%
O=C(CSc1nnc(-c2ccccc2Cl)o1)N1CCCc2ccccc21,1.6%,/,/,/,/,/
O=C(c1cc2ccccc2o1)c1cccs1,-6.8%,-30.0%,81.7*,49.5*,0.5%,?
CC(C)=CC(=O)OCC(=O)Nc1ccc(Cl)cn1,-0.2%,-3.7%,13.4,19.1*,3.2%,-25.0%
CSC(N)=NCCCC(N)C(=O)O (stereo not drawn),/,/,/,/,3.6%,/
Cc1ccc(C(=O)CSc2nnc(-c3ccco3)n2C)cc1,-26.1%,-1.0%,51.6*,35.2*,-0.5%,14.8%
OC(COc1ccc(OCC(O)CN2CCCCC2)cc1)CN1CCCCC1 (stereo not drawn),0.1%,-2.1%,/,-1.1,8.1%,-7.6%
S=C(NCc1ccco1)Nc1ccc(N2CCOCC2)cc1,-16.7%,-2.9%,17.3,20.2*,-26.9%,-0.2%
O=C(/C=C/c1ccccc1Cl)Nc1ccccc1,-8.5%,14.1µM*,60.5*,37.4*,-10.4%,?
O=C(/C=C/c1ccccc1Cl)NNC(=O)c1ccncc1,-5.4%,/,/,/,/,1.3%
COCCNC(=O)CN1C(=O)COc2ccc(S(=O)(=O)N3CCCC3)cc21,2.7%,/,/,/,/,/
CO[C@@H]1[C@H](N(C)C(=O)c2ccccc2)C[C@H]2O[C@]1(C)n1c3ccccc3c3c4c(c5c6ccccc6n2c5c31)C(=O)NC4,0.0%,/,/,/,/,/
COc1ccc(C(=S)N2CCOCC2)cc1OS(=O)(=O)c1ccccc1[N+](=O)[O-],-24.9%,0.2%,45.7,28.0*,-0.8%,7.5%
COc1ccc(-c2c(C)nn3c(-c4ccccc4)cc(C)nc23)cc1OC,0.8%,/,/,/,/,/
SMILES,TbPYK inhibitor,LmPK inhibitor,Shiga toxin inh,Cycloheximide cs,Giardia FBPA inh,RE007 growth inh
COc1ccc(-c2cc(C(=O)Nc3ccccc3)on2)cc1,10.4%,?,124.4*,18.8*,0.2%,-4.4%
O=C(Nc1ccc(F)cc1)c1cccc(C(=O)Nc2ccc(F)cc2)c1,0.0%,4.7%,-3.5,-0.9,3.6%,2.4%
CC(NC(=O)CSc1n[nH]c(-c2ccccc2Cl)n1)c1nc2ccccc2[nH]1 (stereo not drawn),-3.5%,/,/,/,/,/
Cc1cc(C)n2c(nc3ccccc32)c1C(=O)NN,1.8%,-4.1%,18.0*,45.3*,0.7%,-10.0%
COc1ccc(-c2csc(=NCCO)n2-c2ccccc2)cc1,-7.6%,3.5%,70.9*,17.3*,-9.8%,10.4%
Oc1cc2c(cc1O)C(c1ccccc1)CNCC2 (stereo not drawn),?,/,/,/,-3.0%,-11.6%[18.4 µM]
COc1cccc(CNC(=O)C(Cc2ccccc2)NS(=O)(=O)c2ccc3c(c2)oc(=O)n3C)c1 (stereo not drawn),-3.1%,/,/,/,/,/
Cn1cc(-c2cc3n(n2)CCC(=O)N3CC(=O)NCc2ccccc2)c2ccccc21,-1.2%,/,/,/,/,/
CCOC(=O)C1CCCN(C2CC(=O)N(c3ccc(N4C(=O)CC(N5CCCC(C(=O)OCC)C5)C4=O)cc3)C2=O)C1 (stereo not drawn),0.3%,0.3%,-12.0,-4.0,0.2%,1.1%
COc1ccc(C(=O)Cc2ccccc2C(=O)O)cc1,-19.5%,/,/,/,/,0.6%
CC(C)(C)c1ccc(C(=O)Nc2cccnc2)cc1,-5.2%,-4.8%,30.4,25.9*,-6.4%,-15.6%
CCOc1ccc(-c2ccc(/C=C3/C(=N)N4C=CSC4=NC3=O)o2)c([N+](=O)[O-])c1,0.3%,-1.5%,-9.6,1.1,?,5.1%
O=C(COC(=O)COc1ccccc1F)Nc1ccc(Cl)cn1,0.1%,2.6%,0.9,-1.7,-0.5%,5.9%
COc1ccc(OC(=O)Nc2ccccc2)cc1,-5.4%,?,97.6*,32.5*,-1.1%,10.7%
CCOc1ccc(NS(=O)(=O)c2cc(C(=O)N3CCCC3)ccc2Cl)cc1,1.4%,/,/,/,/,5.9%
O=C1c2ccccc2NC(c2ccccn2)N1c1ccc(Cl)cc1 (stereo not drawn),-3.8%,-1.1%,71.3*,30.9*,-9.6%,-0.2%
CCOc1ccc(NC(=O)C2CCN(c3nc4ccccc4[nH]3)CC2)cc1,-2.3%[15.4 µM],/,/,/,/,/
O=C(NC(NC(=S)Nc1cccc(C(=O)O)c1)C(Cl)(Cl)Cl)OCc1ccccc1 (stereo not drawn),4.8%,-0.6%,29.2,18.6*,13.5%,1.3%
O=C(Nc1ccccc1)c1snc2c(=O)[nH]cnc12,-16.1%,-0.8%,18.4,15.7*,6.2%,14.1%
O=[N+]([O-])c1ccc(Nc2ccc3ccccc3c2)nc1,-13.9%,9.3%,89.3*,45.0*,-3.0%,14.3%
Cc1noc(C)c1C(=O)N1CCC2(CC1)CN(c1ccccn1)C2,0.0%,/,/,/,-3.9%,/
OC[C@H]1O[C@H](OC/C=C/c2ccccc2)[C@H](O)[C@@H](O)[C@@H]1O,-9.5%,/,/,/,/,/
COc1ccccc1C(=O)OCC(=O)Nc1ccc(Cl)cn1,1.9%,-0.5%,15.3,27.3*,-1.0%,-21.5%
c1ccc(-n2cnnc2SCc2nc3ccccc3s2)cc1,-11.3%,15.8%,61.0*,59.6*,-0.7%,-3.6%
Cc1c(-c2ccc(O)cc2)nn(-c2ccc(O)cc2)c1-c1ccc(OCCN2CCCCC2)cc1,/,/,/,/,-1.0%,/
COc1cc(-c2nc(-c3ccc(NC(=O)c4ccc(Br)o4)cc3)no2)cc(OC)c1OC,0.9%,-13.1%,49.4,36.3*,-10.8%,13.3%
